Assay outcomes from PubChem.
PPARg SRC1 recr = PPARgamma-driven SRC-1 recruitment agonism; PPARgamma-SRC-1 coactivator recruitment biochemical assay; activation, % at 8 µM; actives 0.41% (n = 200,000); P37231; in the data active means activation above about 19%;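 further: 0% = DMSO and 100% = reference agonist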
PPARg SRC3 recr = PPARgamma-driven SRC-3 recruitment agonism; P37231; activation, % at 8 µM; actives 0.26% (n = 200,000); biochemical PPARgamma/SRC-3 coactivator recruitment assay; in the data active means activation above about 23%;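 further: 0% = DMSO and 100% = reference agonist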
SRC1 TRFRET art = counter-screen for PPARgamma SRC-1 recruitment agonists: TR-FRET artefact. TR-FRET detection artefact counter-screen, emission ratio; stronger effect = higher value. actives 0.34% (n = 99,000). TR-FRET ratio at 8 µM; in the data active means TR-FRET ratio above about 2300
PPARg SRC-2 ag = PPARgamma-driven SRC-2 recruitment agonism; P37231; PPARgamma LBD-SRC-2 recruitment, biochemical; activation, % at 8 µM; actives 0.34% (n = 200,000); in the data active means activation above about 22%;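 further: 0% = vehicle and 100% = reference agonist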
SRC3 TRFRET art = counter-screen for PPARgamma SRC-3 recruitment agonists: TR-FRET artefact | PPARgamma/SRC-3 format; stronger effect = higher value | TR-FRET ratio at 8 µM | actives 0.39% (n = 99,000)
SRC2 TRFRET art = flags TR-FRET format artefacts in PPARgamma SRC-2 recruitment agonist screen; TR-FRET artefact counter-screen; stronger effect = higher value; TR-FRET ratio at 8 µM; actives 0.4% (n = 200,000)
PPARg SRC2 conf = human PPARgamma SRC-2 recruitment agonism, confirmation | shares compounds with PPARg SRC3 recr | biochemical SRC-2 recruitment by PPARgamma | activation, % at 8 µM | actives 52% (n = 790); in the data active means activation above about 22%;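 further: 0% = vehicle alone and 100% = reference agonist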
PPARg SRC1 ag = confirmation of agonists of SRC-1 recruitment by human PPARgamma. AID 1300. PPARgamma–SRC-1 coactivator recruitment biochemical assay. shares compounds with PPARg SRC3 recr. activation, % at 8 µM. actives 43% (n = 790); in the data active means activation above about 20%;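 further: 0% = vehicle wells and 100% = reference agonist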
PPARg SRC3 ag = human PPARgamma SRC-3 recruitment agonism, confirmation; activation, % at 8 µM; AID 1301; shares compounds with PPARg SRC3 recr; biochemical PPARgamma-SRC-3 coactivator recruitment, agonist mode; actives 29% (n = 790); in the data active means activation above about 24%;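 further: 0% = vehicle wells and 100% = reference agonist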
Active calls of the source: *; / = not tested or not shown. This is a sample that favours compounds with a hit; in the whole collection about 0.84% have one here. Unless noted, no stated cut-off is given here; in the data, active means TR-FRET ratio above about 2000; inactive means the rest.

SMILES	PPARg SRC1 recr	PPARg SRC3 recr	SRC1 TRFRET art	PPARg SRC-2 ag	SRC3 TRFRET art	SRC2 TRFRET art	PPARg SRC2 conf	PPARg SRC1 ag	PPARg SRC3 ag
Cc1cn(S(=O)(=O)c2ccc(Br)c3ccccc23)cn1	31*	52*	/	49*	/	2712*	40*	26*	28*
COc1ccc(OC)c(C2C(C(=O)c3cc4ccccc4o3)=C(O)C(=O)N2c2cc(C)on2)c1 (stereo unspecified)	19*	15	/	22*	/	2296*	28*	21*	17
Cn1c(C(=O)OCC(=O)NCc2ccco2)cc2sccc21	-4	-2	/	2	/	1382	/	/	/
O=C(Cn1nc(C(=O)O)c2ccccc2c1=O)NC12CC3CC(CC(C3)C1)C2	4	2	1860	-2	1377	1522	/	/	/
CCn1c(=O)cc(OCC(=O)N2CCCCCC2)c2ccccc21	5	1	/	4	/	1453	/	/	/
COC(=O)C1=C(C)NC(=O)/C1=C\N(C)C	10	4	1847	3	1474	1619	/	/	/
CCn1c(=O)cc(SCC(=O)NCCCN2CCN(c3ccccc3F)CC2)c2ccccc21	65*	96*	/	79*	/	3692*	42*	27*	29*
Cn1c(=S)[nH]c2c(c1=O)C(C)(C)Cc1ccccc1-2	40*	25*	3109*	45*	2669*	2681*	37*	24*	24*
S=c1[nH]nc(C2CCCCC2)o1	5	0	1772	12	1279	1529	/	/	/
C=CCOc1ccc(C2C(C(=O)c3cccs3)=C(O)C(=O)N2c2nnc(C)s2)cc1 (stereo unspecified)	11	15	/	17	/	1771	/	/	/
N#CC(C#N)=Cc1ccc(OCC(=O)N2CCOCC2)cc1	6	9	1711	5	1618	1712	/	/	/
COc1ccc2c(c1)Sc1ccccc1N2	27*	13	2097	17	1823	1917	11	14	13
O=C(CSc1ncnc2c1oc1ccccc12)Nc1nc2ccccc2s1	30*	39*	/	12	/	1783	44*	31*	28*
Cc1ccc(C)c(/C=N/n2cc(-c3ccccc3)[nH]c2=S)c1	-3	3	1705	5	1480	1728	/	/	/
O=C(O)CCC(=O)Nc1cccc(C(=O)Nc2ccc(Br)cc2)c1	7	2	1893	-10	1559	1565	/	/	/
CCn1c(=O)cc(SCC(=O)N2CCN(c3ccccn3)CC2)c2ccccc21	39*	21	3018*	35*	2355*	2505*	50*	34*	34*
O=C(NCCCCNC(=O)c1ccc(Cl)s1)c1ccc(Cl)s1	2	-1	/	5	/	1432	/	/	/
CC(=O)c1c(C)[nH]c(C(=O)NCc2ccco2)c1C	-8	-6	1753	-3	1442	1727	/	/	/
CN(C)c1ccc(N/C=C/C(=O)C(C)(C)C)cc1	13	70*	/	81*	/	2723*	7	10	7
CCn1c(O)c(C=Nc2ccccc2)oc1=S	11	5	/	8	/	1976*	/	/	/
N#Cc1c(N)nc2c3c(sc(=N)c2c1N)NC(=O)CC3c1ccccc1 (stereo unspecified)	27*	26*	/	20	/	2053*	5	5	8
CC(=O)Oc1c(/C=C(\C#N)C(N)=O)[nH]c2ccccc12	21*	10	1870	22*	1629	1474	22*	12	13
Cn1c(=O)cc(SCC(=O)NCCN2CCN(c3ccccc3F)CC2)c2cc(Cl)ccc21	82*	92*	/	107*	/	3707*	59*	39*	42*
COc1ccc(N(CC(=O)N2CCC(Cc3ccccc3)CC2)S(C)(=O)=O)cc1	4	5	1783	15	1879	1577	/	/	/
Cc1ccc(C(=O)N/C(=C\c2ccccc2)C(=O)NCc2cccnc2)cc1	2	-1	1957	5	1388	1521	/	/	/
